A selection: hits, their analogues and other compounds. The true share with any hit is near 19%.
TDP1 cell CPT – qHTS for Inhibitors of human tyrosyl-DNA phosphodiesterase 1 (TDP1): qHTS in cells in presence of CPT; AID 686979, 2013; Potency, µM (highest dose often 46.2 µM), without a hit: top-dose activity change, negative = growth inhibition, hits mostly inhibitors; hit rate 12% among 420,000; chicken DT40 Tdp1-/-;hTDP1 cells + 20 nM CPT, ATP luminescence, 48 h; also: nearly all actives have a fitted effect of over 55% in size
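Chicken DT40 Tdp1-/- cells complemented with human TDP1, 400 cells/well, exposed to compounds plus 20 nM camptothecin for at least 48 h at 37 C; viability read as ATP content by CellTiter-Glo luminescence.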
HT1080-NT tox – qHTS for induction of synthetic lethality in tumor cells producing 2HG: qHTS for the HT-1080-NT fibrosarcoma cell line. HT-1080-NT fibrosarcoma viability, CellTiter-Glo ATP luminescence, 48 h. Potency, µM (series often up to 46.1 µM), for the others: at the top dose activity, negative = less viability, hits mostly cytotoxic. hit rate 1.6% among 360,000. AID 686970, 2013;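 also: NT is the 2HG producing partner of a matched IDH1 knockdown line; 0% = DMSO-treated cells and -100% = media-only wells without cells; nearly all actives have a fitted effect of over 55% in size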
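Toxicity toward the 2HG-producing NT line was scored as %Activity, normalised to DMSO and no-cell wells, from CellTiter-Glo luminescence after 48 hours' treatment.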
KB-V1 cytotox – qHTS assay for MDR1-selective chemotherapeutics: Primary screen using the drug-selected MDR subline cells KB-V1; KB-V1 MDR cells viability, CellTiter-Glo, 72 h; Potency, µM (top dose mostly 46.1 µM), hits mostly cytotoxic; hit rate 3.4% among 400,000; AID 1347076, 2019; also: nearly all actives have a fitted effect of over 60% in size
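qHTS viability screen in drug-selected KB-V1 MDR cells: 72 h compound treatment at 37 degrees C, ATP luminescence end point.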
KB-3-1 cytotox – qHTS assay for MDR1-selective chemotherapeutics: Primary screen using the parental adenocarcinoma cell KB-3-1. KB-3-1 viability, CellTiter-Glo ATP luminescence, 72 h. Potency, µM (highest dose often 46.1 µM), actives largely listed as cytotoxic. hit rate 1.4% among 400,000. AID 1347075, 2019; also: nearly all actives have a fitted effect of over 60% in size
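Cells are dispensed, compounds pinned in, plates held at 37 °C for 72 h, then CellTiter-Glo is added and luminescence read after 10 minutes. Cell line: parental KB-3-1 in phenol-red-free DMEM, 10% FBS.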
HT1080 IDH1KD tx – qHTS for induction of synthetic lethality in tumor cells producing 2HG: qHTS for the HT-1080-IDH1KD cell line. hit rate 2% among 360,000. HT-1080 IDH1 knockdown viability, ATP luminescence, 48 h. Potency, µM (doses to about 46.1 µM), for inactives: top-dose activity, negative = toxicity, most hits filed as cytotoxic. AID 686971, 2013;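 also: 0% = DMSO wells and -100% = cell-free medium wells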
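Assay cells: HT-1080 with IDH1 knockdown, 750 per well, RPMI/5% FBS. Exposure: 48 h at 37 °C following 2 h pre-incubation. Read: CellTiter-Glo luminescence; fitted concentration-response, curve class assigned.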
TDP1 cell noCPT – qHTS for Inhibitors of human tyrosyl-DNA phosphodiesterase 1 (TDP1): qHTS in cells in absence of CPT; DT40 Tdp1-/- hTDP1 cells, no CPT, ATP luminescence, 48 h; Potency, µM (doses to about 46.2 µM), without a hit: top-dose activity change, negative = growth inhibition, hits mostly inhibitors; hit rate 15% among 420,000; AID 686978, 2013; also: nearly all actives have a fitted effect of over 55% in size
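DT40 Tdp1-/-;hTDP1 cells, no CPT (DMSO vehicle only), 400 cells/well; compounds pin-transferred; ≥48 hr, 37 °C; CellTiter-Glo 30 min RT dark, luminescence read.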
* hit, by the source's call; i = inactive; ? = inconclusive; . = no result given. Calls follow the shape of the dose curve; as a rule, active = well fitted curve in the direction sought with a large enough effect; inconclusive = small, poorly fitted or top-dose-only effect, or another doubt; inactive = no such curve, though single readings can be large; an effect the other way counts as inactive or inconclusive. Unless noted, % is scaled to controls: 0 for no effect and ±100 for the full control effect; potency is read from the fitted curve at half-maximal effect.

SMILES	TDP1 cell CPT	HT1080-NT tox	KB-V1 cytotox	KB-3-1 cytotox	HT1080 IDH1KD tx	TDP1 cell noCPT
CCOC(=O)N/N=C\c1ccc([N+](=O)[O-])s1	16µM*	-17%	i	?	?	23µM*
CCc1ccc2c(CC(=O)Nc3cccc(S(=O)(=O)N4CCOCC4)c3)coc2c1	-10%	-14%	i	i	0%	?
COc1ccc(N(CC(=O)N2CCN(c3cc(C)ccc3C)CC2)S(=O)(=O)c2c(C)noc2C)cc1	23µM*	9%	i	?	13%	13µM*
CN(c1ccccc1C(=O)N1CCN(c2cccc(Cl)c2)CC1)S(C)(=O)=O	-25%	1%	?	i	1%	-26%
Cc1ccc(C(=O)NCc2ccco2)cc1S(=O)(=O)N1CCCCC1	-26%	-28%	?	i	-23%	-19%
CC1CCCC(NC(=O)COC(=O)COc2ccc(C#N)cc2)C1C (configuration not stated)	8%	4%	i	i	0%	-2%
CCOC(=O)[C@]12CCCC=C1N(Cc1cccc3ccccc13)C(=O)[C@H](CC(=O)NCc1ccc(OC)c(OC)c1)C2	?	?	6.5µM*	?	?	16µM*
Oc1ccc(/C=N/Nc2ccc(Cl)nn2)cc1O	?	-16%	i	i	-6%	15µM*
CCCN(CC(=O)Nc1ccccc1C)C(=O)C1CCN(S(=O)(=O)c2ccc(C)c(C)c2)CC1	?	-16%	i	i	-9%	?
O=C(Nc1ccccc1Cl)N(Cc1nc2ccccc2c(=O)[nH]1)Cc1cccs1	?	-14%	?	i	-1%	?
Cc1cc(Cl)c(OCCn2ccnc2)c(Br)c1	12µM*	-24%	?	i	-29%	?
CN(c1ncnc2c1c(-c1ccccc1)cn2-c1ccc(F)cc1)C1CCCCC1	?	.	.	.	.	23µM*
CC(C)C/C=C1\CCc2c([nH]c3ccccc23)C1=O	33%	2%	i	i	18%	-18%
COc1cc(-c2n[nH]c(=S)n2-c2ccccc2C(F)(F)F)cc(OC)c1OC	-15%	-3%	i	i	15%	-28%
COc1ccc(N(CC(=O)N2CCN(c3ccccc3)CC2)S(=O)(=O)c2c(C)noc2C)cc1	?	0%	i	i	6%	?
COC(=O)c1c(NC(=O)COc2ccc(C(C)C)cc2)sc2c1CCCC2	?	.	i	i	.	23µM*
CSCCC(NC(=O)c1ccccc1Br)C(=O)NNC(=O)c1cc(C)oc1C (configuration not stated)	-17%	-1%	i	i	1%	-4%
CC(=O)Nc1ccc(NC(=O)CSc2nc3c([nH]c4ccccc43)c(=O)n2-c2ccccc2F)cc1	?	-29%	i	?	?	?
COC(=O)C1=CN(c2ccc(C(C)(C)C)cc2)C(N)=C(C#N)C1c1ccccc1F (configuration not stated)	?	-24%	?	i	-24%	21µM*
CC(C)(C)c1ccc(OCc2cnc(Cl)s2)cc1	-29%	-13%	i	i	0%	?
Cc1c(NC(=O)c2ccc(Cl)cc2)cc(C(C)C)c(O)c1S(=O)(=O)c1ccccc1	?	.	i	i	.	?
Cc1ccc2cc(C#N)c(SCC(=O)N3CCCc4ccccc43)nc2c1	13%	13%	i	i	17%	-4%

Screening data deposited in PubChem BioAssay by National Center for Advancing Translational Sciences (NCATS).
